Here are results for four compounds from PubChem BioAssay (EPA / NIEHS).

Read-out in test [1]: Tissue Factor, F3 (gene 2152)
As to the kind of experiment: BSK_CASM3C_TissueFactor: BioMAP Diversity Plus: CASM3C Assay for Tissue Factor Biomarker Activity (AID 2283052).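 Note: cell surface tissue factor protein level read by ELISA.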 The following applies: primary human coronary artery smooth muscle cells; actives raise or lower the signal.

Read-out in test [2]: Urokinase-type plasminogen activator receptor (uPAR), PLAUR (gene 5329)
Briefly: BSK_CASM3C_uPAR: BioMAP Diversity Plus: CASM3C Assay for Urokinase-type plasminogen activator receptor (uPAR) Biomarker Activity (AID 2283054).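 Note: cell-surface uPAR protein level quantified by ELISA.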 The note with it: primary human coronary artery smooth muscle cells; actives raise or lower the signal.

Read-out in test [3]: Collagen III, COL3A1 (gene 1281)
Briefly: BSK_hDFCGF_CollagenIII: BioMAP Diversity Plus: hDFCGF Assay for Collagen III Biomarker Activity (AID 2283056). The following applies: primary human foreskin fibroblasts; actives raise or lower the signal. The gist of the method:
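ELISA readout of Collagen III in human dermal (foreskin) fibroblasts, taken 24 h post-treatment. Gain or loss relative to DMSO vehicle fitted in both directions.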

Read-out in test [4]: Epidermal growth factor receptor (EGFR), EGFR (gene 1956)
As to the kind of experiment: BSK_hDFCGF_EGFR: BioMAP Diversity Plus: hDFCGF Assay for Epidermal growth factor receptor (EGFR) Biomarker Activity (AID 2283057). The note with it: primary human foreskin fibroblasts; actives raise or lower the signal. In a few lines:
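Primary human foreskin fibroblasts (hDFCGF system), sampled 24 h after dosing; EGFR quantified by ELISA. Bidirectional fit relative to DMSO baseline; SRB total-protein staining in parallel cultures for cytotoxicity.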

Read-out in test [5]: Interleukin-8 (IL8), CXCL8 (gene 3576)
As to the kind of experiment: BSK_hDFCGF_IL8: BioMAP Diversity Plus: hDFCGF Assay for Interleukin-8 (IL8) Biomarker Activity (AID 2283058). The following applies: primary human foreskin fibroblasts; actives raise or lower the signal. The gist of the method: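 IL-8 levels read by ELISA at 24 hours after dosing human skin fibroblast cultures. Parallel SRB staining assessed overt cytotoxicity, and gain or loss of signal was fitted against DMSO control.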

A short description of test [6]: BSK_hDFCGF_Proliferation: Cell Proliferation Assessment in the BioMAP Diversity Plus: hDFCGF Assay (AID 2283059).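 Note: curves fitted for both rise and fall of signal versus DMSO baseline.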 The following applies: primary human foreskin fibroblasts. In a few lines: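 Primary human foreskin fibroblasts, sub-confluent; […]; 10% TCA fix, 0.1% SRB stain, A560 total protein. Gain/loss fitted bidirectionally vs DMSO control.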
Test [7] in a line: BSK_hDFCGF_SRB: Viability Assessment in the BioMAP Diversity Plus: hDFCGF Assay (AID 2283061).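 Note: cells exposed to compound for 24 h before the read.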 The following applies: primary human foreskin fibroblasts. The gist of the method:
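Viability was read as total protein: after 10% TCA fixation, wells were stained with 0.1% sulforhodamine B and read at 560 nm. Primary human foreskin fibroblasts were dosed for 24 h, with bidirectional fitting versus DMSO.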

Read-out in test [8]: Vascular cell adhesion molecule 1 (VCAM1), VCAM1 (gene 7412)
Briefly: BSK_hDFCGF_VCAM1: BioMAP Diversity Plus: hDFCGF Assay for Vascular cell adhesion molecule 1 (VCAM1) Biomarker Activity (AID 2283065).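 For AC50: VCAM-1 protein level quantified by ELISA after 24 h chemical exposure.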 The following applies: primary human foreskin fibroblasts; actives raise or lower the signal. The gist of the method:
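ELISA readout of VCAM-1 on human dermal fibroblast primary cultures, 24 h after chemical exposure. Gain or loss of signal fitted in both directions against DMSO baseline.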

Read-out in test [9]: Plasminogen activator inhibitor-1 (PAI1), SERPINE1 (gene 5054)
As to the kind of experiment: BSK_hDFCGF_PAI1: BioMAP Diversity Plus: hDFCGF Assay for Plasminogen activator inhibitor-1 (PAI1) Biomarker Activity (AID 2283066). The following applies: primary human foreskin fibroblasts; actives raise or lower the signal. In a few lines: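 Human foreskin fibroblast primary cells, 24 h chemical exposure; PAI-1 measured by ELISA. Bidirectional fitting relative to DMSO; parallel cultures stained with SRB for total protein to flag overt cytotoxicity.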

Read-out in test [10]: Intercellular Adhesion Molecule 1 (ICAM1), ICAM1 (gene 3383)
As to the kind of experiment: BSK_KF3CT_ICAM1: BioMAP Diversity Plus: KF3CT Assay for Intercellular Adhesion Molecule 1 (ICAM1) Biomarker Activity (AID 2283067). The note with it: primary human keratinocytes with fibroblasts; actives raise or lower the signal. The gist of the method:
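Cell-surface ICAM-1 was measured by ELISA 24 h after dosing primary human skin keratinocytes co-cultured with fibroblasts. Parallel SRB staining tracked overt cytotoxicity. Gain or loss of signal was fitted relative to DMSO.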

Read-out in test [11]: Interferon-gamma inducible Protein 10 (IP10), CXCL10 (gene 3627)
Briefly: BSK_KF3CT_IP10: BioMAP Diversity Plus: KF3CT Assay for Interferon-gamma inducible Protein 10 (IP10) Biomarker Activity (AID 2283068). The note with it: primary human keratinocytes with fibroblasts; actives raise or lower the signal. The gist of the method:
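In a primary skin co-culture of keratinocytes and fibroblasts, IP-10 is quantified by ELISA at 24 h after dosing. SRB staining of parallel wells monitors overt toxicity. Curves are fitted both directions against DMSO.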

A short description of test [12]: BSK_KF3CT_SRB: Viability Assessment in the BioMAP Diversity Plus: KF3CT Assay (AID 2283069).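 Note: total protein by sulforhodamine B staining as a cytotoxicity measure; read 24 h after compound addition.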 The following applies: primary human keratinocytes with fibroblasts. In a few lines: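 Keratinocytes co-cultured with foreskin fibroblasts (human primary); chemical added, 24 h; fix 10% TCA, stain 0.1% SRB, A560. Bidirectional fit vs DMSO.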
Read-out in test [13]: Interleukin-1 alpha (IL1a), IL1A (gene 3552)
As to the kind of experiment: BSK_KF3CT_IL1a: BioMAP Diversity Plus: KF3CT Assay for Interleukin-1 alpha (IL1a) Biomarker Activity (AID 2283070). The note with it: primary human keratinocytes with fibroblasts; actives raise or lower the signal. In a few lines:
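Chemicals were dosed onto co-cultured human keratinocytes and foreskin fibroblasts, IL-1a was quantified by ELISA at 24 h, and activity was fitted in both directions relative to DMSO controls.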

Read-out in test [14]: TIMP metallopeptidase inhibitor 2 (TIMP2), TIMP2 (gene 7077)
Briefly: BSK_KF3CT_TIMP2: BioMAP Diversity Plus: KF3CT Assay for TIMP metallopeptidase inhibitor 2 (TIMP2) Biomarker Activity (AID 2283071). The following applies: primary human keratinocytes with fibroblasts; actives raise or lower the signal. In a few lines: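 Co-culture of human primary keratinocytes and foreskin fibroblasts, measured 24 h after chemical dosing. TIMP-2 quantified by ELISA and fitted in both directions relative to DMSO. Cytotoxicity checked in parallel cultures by SRB total-protein staining.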

Read-out in test [15]: C-C motif chemokine 2 (Homo sapiens) (UniProt P13500)
As to the kind of experiment: BSK_KF3CT_MCP1: BioMAP Diversity Plus: KF3CT Assay for Monocyte Chemoattractant Protein 1 (MCP1/CCL2) Biomarker Activity (AID 2283073). The note with it: primary human keratinocytes with fibroblasts; actives raise or lower the signal. In a few lines:
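ELISA read-out of MCP-1, 24 h post-dose, in primary human skin keratinocytes co-cultured with fibroblasts. Parallel SRB staining monitors cytotoxicity; changes fitted both directions relative to DMSO.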

Read-out in test [16]: Matrix Metallopeptidase 9 (MMP9), MMP9 (gene 4318)
As to the kind of experiment: BSK_KF3CT_MMP9: BioMAP Diversity Plus: KF3CT Assay for Matrix Metallopeptidase 9 (MMP9) Biomarker Activity (AID 2283074).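 For AC50: MMP9 protein level quantified by ELISA in the co-culture.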 The following applies: primary human keratinocytes with fibroblasts; actives raise or lower the signal. In a few lines: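 Human keratinocyte/foreskin fibroblast co-culture; compound added; 24 h; MMP-9 by ELISA; bidirectional fit vs DMSO baseline.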

Read-out in test [17]: urokinase plasminogen activator (uPA), PLAU (gene 5328)
As to the kind of experiment: BSK_KF3CT_uPA: BioMAP Diversity Plus: KF3CT Assay for urokinase plasminogen activator (uPA) Biomarker Activity (AID 2283075). The following applies: primary human keratinocytes with fibroblasts; actives raise or lower the signal. The gist of the method:
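ELISA readout of uPA, analyzed for signal gain or loss relative to DMSO, from a human primary keratinocyte–foreskin fibroblast co-culture measured 24 h after chemical treatment.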

Read-out in test [18]: E-selectin (Homo sapiens) (UniProt P16581)
Briefly: BSK_LPS_Eselectin: BioMAP Diversity Plus: LPS Assay for Eselectin Biomarker Activity (AID 2283077). The note with it: primary human HUVEC with PBMC; actives raise or lower the signal. The gist of the method: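 E-selectin ELISA on LPS-stimulated endothelial cell/PBMC co-cultures, read 24 h post-treatment; gains and losses fitted against DMSO. Parallel SRB staining (0.1% SRB after 10% TCA fixation, 560 nm) flags overt cytotoxicity.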

Read-out in test [19]: Interleukin-8 (IL8), CXCL8 (gene 3576)
Briefly: BSK_LPS_IL8: BioMAP Diversity Plus: LPS Assay for Interleukin-8 (IL8) Biomarker Activity (AID 2283078). The following applies: primary human HUVEC with PBMC; actives raise or lower the signal. The gist of the method: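 ELISA read-out of IL-8 after 24 h chemical treatment of LPS-activated endothelial/PBMC human primary co-cultures. Changes either up or down relative to DMSO; overt cytotoxicity checked by sulforhodamine B staining in parallel wells.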

A short description of test [20]: BSK_LPS_SRB: Viability Assessment in the BioMAP Diversity Plus: LPS Assay (AID 2283079).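 Note: total protein by sulforhodamine B absorbance as a cytotoxicity measure; measured one day after compound addition.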 The note with it: primary human HUVEC with PBMC. The gist of the method:
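SRB viability endpoint: cells fixed with 10% TCA, stained with 0.1% SRB, read at 560 nm, 24 h post-dose. HUVEC/PBMC co-culture; signal change in either direction scored relative to DMSO.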

Where “and” joins values, the source holds several entries; their conditions need not be identical. Identical values can stand only once. Calls of active or inactive are those of the source. Rule for the calls: active = hit-call score of the fitted dose curve at least 0.9, where 1 is the maximum; inactive = score below 0.9.

E-selectin (Homo sapiens), sequence (P16581 whole entry, looked up): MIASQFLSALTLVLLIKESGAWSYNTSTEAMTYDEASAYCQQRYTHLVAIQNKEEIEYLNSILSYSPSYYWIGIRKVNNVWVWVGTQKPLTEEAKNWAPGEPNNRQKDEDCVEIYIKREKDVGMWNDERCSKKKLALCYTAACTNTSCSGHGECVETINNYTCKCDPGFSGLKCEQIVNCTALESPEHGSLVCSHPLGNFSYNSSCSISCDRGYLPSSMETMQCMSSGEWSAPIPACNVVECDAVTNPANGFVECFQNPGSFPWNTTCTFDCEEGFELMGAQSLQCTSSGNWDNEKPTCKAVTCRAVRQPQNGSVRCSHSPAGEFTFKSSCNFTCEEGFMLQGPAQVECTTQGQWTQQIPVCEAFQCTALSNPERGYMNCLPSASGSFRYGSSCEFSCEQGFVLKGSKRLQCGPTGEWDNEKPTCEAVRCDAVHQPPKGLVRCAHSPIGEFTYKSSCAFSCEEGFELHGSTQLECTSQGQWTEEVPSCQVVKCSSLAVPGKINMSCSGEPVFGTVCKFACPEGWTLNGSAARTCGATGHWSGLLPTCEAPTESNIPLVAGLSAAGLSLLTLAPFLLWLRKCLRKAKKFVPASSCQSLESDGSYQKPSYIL

Turning to `CCCCCCCCCC/C=C/C1CC(=O)OC1=O` (stereo not given), the result in test [1], in test [2], in test [3], in test [4], in [5] and in [6] was inactive. The result in test [7], in [8], in test [9], in test [10], in test [11] and in test [12] was inactive. In addition, the outcome in [13], in test [14], in test [15], in test [17], in test [18] and in [19] was inactive. In addition, the result in [20] was inactive. For the same compound, the AC50 – broadly, the concentration giving half of the maximal activity seen – in test [16] was 27.7 µM (active).
For `CN(C)Cc1cc(C(C)(C)C)c(O)c(C(C)(C)C)c1`, the outcome in test [1], in test [2], in test [4], in test [5], in [7] and in test [9] was inactive. Further, the result in test [10], in [11], in test [12], in test [13], in [14] and in test [15] was inactive. In addition, the outcome in test [16], in test [17], in [18], in [19] and in test [20] was inactive. In addition, the AC50 in [3] was 26.9 µM (active) and 20 µM (active); in test [6], 23.9 µM (active) and 24.5 µM (active); in test [8] it was 12.1 µM (active) and 20 µM (active).
With `CCCCCCCCCCCCCCCCCC[N+](C)(C)C`, the AC50 is 3.27 µM (active) in test [1]; 6.31 µM (active) in test [2]; 2.81 µM (active) in test [4]; 8.41 µM (active) in [5]; 388 nM (active) in [6]; 1.34 µM (active) in test [7]. Also, the AC50 in test [8] is 2.33 µM (active); in test [9], 1.13 µM (active); in [10], 3.6 µM (active); in test [11], 3.66 µM (active); in test [12], 2.49 µM (active); in [13], 6.81 µM (active). Further, the AC50 was 1.2 µM (active) in test [14]; 3.36 µM (active) in test [15]; 3.32 µM (active) in [16]; 3.33 µM (active) in test [17]; 8.27 µM (active) in test [18]; 7.3 µM (active) in test [19]. Also, the AC50 in test [20] is 2.72 µM (active). For the same compound, in [3], the result was inactive.
Turning to `O=C(C(=O)c1ccccc1)c1ccccc1`, the result in test [1], in test [2], in test [3], in [4], in [5] and in test [6] was inactive. Also, the outcome in [7], in test [8], in test [9], in test [10], in test [11] and in test [12] was inactive. The outcome in test [13], in [14], in test [15], in [16], in [17] and in test [18] was inactive. Besides, in test [20], the result was inactive. Further, the AC50 in test [19] is 0.0917 µM (active).
